Molecules are shown by their SMILES. Out of some 320,000 compounds screened, about 22,000 (6.9%) were called active. Inconclusive results (about 27%) are left out. The list comes from a sample in which actives are over-represented; it also holds similar structures and randomly drawn compounds. Entries that show only a call come without a potency. A number with no mark means an inactive call. Calls come from the whole dose curve; as a rule, active = well fitted inhibition curve with a large enough effect; inconclusive = small, poorly fitted or top-dose-only effect, or another doubt; inactive = no such curve, though single readings can be large or run the other way.
Potency is the fitted concentration of half-maximal effect.

This assay is described as follows: Primary qHTS for delayed death inhibitors of the malarial parasite plastid, 96 hour incubation. The note with it: P. falciparum luciferase reporter growth; series mostly up to 28.7 µM. Put shortly: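 Infected RBCs, 2% Hct / 0.05% parasitemia final; luciferase-reporter P. falciparum; cpd 96 h, 37 C, 5% CO2; luciferase detection reagent; luminescence.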
On to `Cc1cc(Br)ccc1NC(=S)NC1CCCC1`, for which the Potency result is “inactive”.

Turning to `O=C(COc1ccc(Cl)cc1)Nc1ccc2c(c1)OCO2`, the Potency entry was “inactive”.

In the case of `O=C(Nc1cccc(Cl)c1N1CCOCC1)c1cccnc1`, the Potency is 9.28 µM (active).

`CCN(CC(=O)Nc1c(F)cccc1F)C(=O)c1ccc(Sc2nncn2C)c([N+](=O)[O-])c1`: the Potency entry was “inactive”.

Regarding `CSCCC(NC(=O)COc1ccccc1)C(=O)OCCOc1ccc(F)cc1` (stereo not drawn), the Potency result was “inactive”.

On to `COc1ccc(NC(=O)Nc2ccc3nsnc3c2)cc1`, for which the Potency entry is “inactive”.

`CC1=C(C(=O)OC(C)(C)C)C(c2ccc(Br)cc2)NC(=O)N1CCCC(=O)O` (stereo not drawn): the Potency entry is “inactive”.

Turning to `Cn1ncc(Br)c1C(=O)NC1CCCC1`, the Potency result was “inactive”.

As to `O=C(CCN1C(=O)C2CCCCC2C1=O)Nc1ccc(OC(F)F)cc1` (stereo not drawn), the Potency entry was “inactive”.

`COc1cccc(CNC(=O)COC(=O)CN2C(=O)NC3(CCCCC3C)C2=O)c1` (stereo not drawn): the Potency result is “inactive”.

`Nc1nnc(SCC(=O)NCC(=O)Nc2ccc(F)c(F)c2F)s1`: the Potency entry is “inactive”.

Take `O=C(NN1C(=O)C2C3C=CC(O3)C2C1=O)c1ccncc1` (stereo not drawn): the Potency entry is “inactive”.

Consider `CCCNC(=O)c1cnc(-c2ccccc2)nc1-c1ccccc1`, for which the Potency result was “inactive”.

As to `O=C(c1cnc(Cl)c(Cl)c1)N1CCN(S(=O)(=O)c2ccc(F)cc2)CC1`, the Potency result was “inactive”.

As for `O=C(NCCCN1CCOCC1)c1ccc2c(c1)N(Cc1cccc(F)c1)C(=O)c1ccccc1S2`, the Potency result is “inactive”.

With `Cn1cnc([N+](=O)[O-])c1Nc1ccccc1O`, the Potency entry is “inactive”.

For `CCOC(=O)c1cccnc1NC(=O)c1ccncc1`, the Potency entry was “inactive”.

Consider `NC(=O)C1CCN(C(=O)/C(=C/c2ccco2)NC(=O)c2ccccc2)CC1`, for which the Potency result was “inactive”.

As for `CCCN(c1ccc(C)cc1)c1nc(=O)c2cccnc2s1`, the Potency is 6.57 µM (active).

Regarding `Cc1cnc(CN(C)C(=O)CC2C(=O)NCCN2Cc2cccc(F)c2F)[nH]1` (stereo not drawn), the Potency result is “inactive”.

As for `O=C(Cn1nc(C(=O)O)c2ccccc2c1=O)Nc1ccc(F)cc1`, the Potency entry is “inactive”.

On to `CCCCSc1nnc2c(n1)OC=Nc1ccccc1-2`, for which the Potency result was “inactive”.

Consider `COc1ccccc1CNC(=O)COC(=O)c1sc(C)nc1C`, for which the Potency result is “inactive”.

For the compound `CCn1c(=O)c2cc(C(=O)Nc3cccc(C(C)=O)c3)sc2c2ccccc21`, the Potency result is “inactive”.

For the compound `COc1ccccc1NC(=O)CN(c1ccccc1OC)S(=O)(=O)c1ccccc1`, the Potency entry was “inactive”.

As to `COc1ccc(CNC(=O)COC(=O)CCS(=O)(=O)c2ccc(C)cc2)cc1OC`, the Potency entry is “inactive”.

As for `CCn1c(CC(=O)Nc2ccc(C)cc2)nnc1SCC(=O)Nc1nc(C)cs1`, the Potency entry was “inactive”.

Consider `O=C(Nc1ccc2ccccc2c1)Nc1ccc2snnc2c1`, for which the Potency was 4.65 µM (active).

Take `Cc1nc(NC(=O)c2ccc3c(c2)OCCO3)ccc1Br`: the Potency entry is “inactive”.

For `Cc1ccc(C(=O)OC(C)CN2CCOCC2)cc1` (stereo not drawn), the Potency is 5.86 µM (active).

`Cc1nc(-c2ccc(F)cc2)c(CC(=O)N(C)CC(=O)Nc2c(C)cccc2C)s1`: the Potency entry was “inactive”.

Turning to `CC1(C)CC(=O)C(N=Nc2c(F)cccc2F)=C(O)C1`, the Potency entry is “inactive”.

As for `CCOc1cc(/C=N/NC(=O)OC)ccc1OCCSc1ccc(Cl)cc1`, the Potency was 10.4 µM (active).

`O=C(CSc1nc(Nc2ccccc2)nc(N2CCOCC2)n1)Nc1cc(Cl)ccc1O`: the Potency is 5.22 µM (active).

Turning to `O=C(NCc1cccnc1)c1nc(-c2cccs2)no1`, the activity change, negative = inhibition is 112% [at 5.75 µM].

On to `O=C(NC1CCN(Cc2ccccc2)CC1)c1c(F)cccc1F`, for which the Potency result is “inactive”.

Consider `CCOC(=O)c1c(C)[nH]c(C(=O)OCC(=O)c2ccc(OC)cc2OC)c1C`, for which the Potency result was “inactive”.

For `COc1ccc(NC(=O)N2CCC(Cc3ccccc3)CC2)cc1`, the Potency entry is “inactive”.

Regarding `COc1cc(/C(=C/c2ccccc2)c2ccccc2)c2c(c1)oc1ccccc12`, the Potency was 13.1 µM (active).

Take `O=C(Nc1ccncc1)c1ccccc1[N+](=O)[O-]`: the Potency entry was “inactive”.

With `CC(C)CCN1CCC(C)(NC(=O)c2ccccc2)C1=O` (stereo not drawn), the Potency entry was “inactive”.

`COc1ccccc1N1CCN(C(=O)c2c(-c3c(Cl)cccc3Cl)noc2C)CC1`: the Potency entry is “inactive”.

Take `NC(=O)CSc1nnc(NC(=O)c2ccc3ccccc3c2)s1`: the Potency entry is “inactive”.

Turning to `O=C(Nc1cccc(Br)c1)c1ccc2snnc2c1`, the Potency entry is “inactive”.

In the case of `Cc1cc(NC(=O)CSc2nc(=O)cc(N)n2-c2ccc(F)cc2)no1`, the Potency entry is “inactive”.

As to `O=S(=O)(c1ccc2c(c1)OCCO2)N1CCc2ccccc21`, the Potency entry was “inactive”.

On to `O=C(NNC(=O)c1cnccc1C(F)(F)F)c1ccc(Cl)cc1`, for which the Potency result is “inactive”.

For `CCOC(=O)c1c(C)[nH]c2c1-c1ccccc1C(=O)C2=O`, the Potency is 1.47 µM (active).

For `COCCCNC(=O)C1CC(=O)N(c2ccc(C)cc2)C1` (stereo not drawn), the Potency was 11.7 µM (active).

On to `CC(=O)N1N=C(c2ccncc2)OC1(Cc1ccccc1)Cc1ccccc1`, for which the Potency was 11.7 µM (active).

Turning to `Cc1ccc(C(=O)CN2C(=O)NC3(CCc4ccccc43)C2=O)c(C)c1` (stereo not drawn), the Potency result was “inactive”.

Consider `COc1cc(OC)c(OC)cc1CN1CCN(C(=O)c2cccc3ccccc23)CC1`, for which the Potency result was “inactive”.

Regarding `Cc1ccc(NC(=O)COc2ccc(/C=C3/NC(=O)NC3=O)cc2)cc1`, the Potency entry is “inactive”.

In the case of `COC(=O)C1=C(c2cccc(OCc3ccccc3)c2)C[C@@H]2CC[C@H]1N2C(=O)NNCc1ccccc1`, the Potency is 10.4 µM (active).

On to `COCc1c(C(=O)N/N=C\c2cccnc2)nnn1-c1nonc1N`, for which the Potency result was “inactive”.

Regarding `Cc1cc2c(cc1S(=O)(=O)NCc1ccc(Cl)cc1)OCC(=O)N2`, the Potency result was “inactive”.

Consider `COc1cccc(/C=C/C(=O)OCC(=O)N2CCCc3ccccc32)c1`, for which the Potency result was “inactive”.

For `NC(=O)C1CCN(c2nc(-c3cccc(F)c3)cs2)CC1`, the Potency result is “inactive”.

With `COC(=O)N/N=C/c1ccc(/C=N/NC(=O)OC)cc1`, the Potency result is “inactive”.

With `Cc1cc(C)cc(N(CC(=O)N2CC=C(c3ccccc3)CC2)S(=O)(=O)c2c(C)noc2C)c1`, the Potency was 6.57 µM (active).

On to `COc1cccc(OC)c1C(=O)Nc1c(C(=O)N2CCN(c3ccccn3)CC2)oc2ccccc12`, for which the Potency entry is “inactive”.

Take `CCC1(C(=O)c2ccccc2)C(c2cccc([N+](=O)[O-])c2)C1(C(=O)OC)C(=O)OC` (stereo not drawn): the Potency is 13.1 µM (active).

On to `C=C(C)COc1ccc(-c2ncncc2-c2ccc(OC)cc2)c(O)c1`, for which the Potency result is “inactive”.

As to `COC(=O)C1=C(c2ccc(C(C)=O)cc2)C[C@@H]2CC[C@H]1N2C(=O)NCCNC(C)=O`, the Potency result was “inactive”.

For `CCOc1ccc(/C=C/C(=O)N(CC)CC(=O)NCc2cccs2)cc1OC`, the Potency entry was “inactive”.

In the case of `NC(=O)NC(=O)C(OC(=O)CCNS(=O)(=O)c1ccccc1)c1ccccc1` (stereo not drawn), the Potency result is “inactive”.

Regarding `CCN(C(=O)CSc1ncnc2sccc12)c1c(N)n(Cc2ccccc2)c(=O)[nH]c1=O`, the Potency result was “inactive”.

With `O=C(Cn1cnc2ccccc2c1=O)Nc1cccc(S(=O)(=O)N2CCCCC2)c1`, the Potency result was “inactive”.

In the case of `CCO[C@H]1OC(C(=O)N2CCCCCCC2)=C[C@@H](c2ccc(C(F)(F)F)cc2)[C@@H]1CCCO`, the Potency was 3.29 µM (active).

`O=C(CNCc1cccs1)Nc1cc(S(=O)(=O)N2CCCC2)ccc1Cl`: the Potency entry was “inactive”.

For the compound `Cc1nn(-c2ccccc2)c(Cl)c1/C=N/NC(=O)c1nn(C)cc1[N+](=O)[O-]`, the Potency result was “inactive”.

As for `CC(=O)OCC(COC(C)=O)OC(C)=O`, the Potency entry is “inactive”.

Turning to `COC(=O)Cc1ccc(OC(=O)C2CCN(S(=O)(=O)c3ccc(OC)c(OC)c3)CC2)cc1`, the Potency result is “inactive”.

On to `CCCC(NC(=O)c1ccccc1)c1nc2ccccc2n1Cc1ccc(C(=O)OC)o1` (stereo not drawn), for which the Potency is 8.28 µM (active).

Consider `CCOC(=O)c1c(C)n(C)c2ccc(OC)c(NS(=O)(=O)CC)c12`, for which the Potency entry was “inactive”.

Consider `COc1ccc(CN2CCCC(C(=O)N3CCCCC3)C2)cc1` (stereo not drawn), for which the Potency entry is “inactive”.

In the case of `O=[N+]([O-])c1ccc(NC(=S)N2CCN(c3ccccn3)CC2)cc1`, the Potency entry is “inactive”.

Consider `COc1ccc(C(=O)N(C)CC(O)c2ccccc2)cc1OC1CCN(C(C)=O)CC1` (stereo not drawn), for which the Potency entry was “inactive”.

For the compound `O=C(O)c1ccccc1NC(=O)c1ccccc1-c1ccccc1C(=O)O`, the Potency result is “inactive”.

In the case of `Cc1ccc(OCCCC(=O)Nc2ccc(S(=O)(=O)Nc3cc(C)nc(C)n3)cc2)cc1`, the Potency entry was “inactive”.

Regarding `Cc1ccc(OC(=O)c2cncc(Br)c2)c(C)c1`, the Potency result is “inactive”.

Consider `O=S(=O)(NC1CCCCC1N1CCC(O)CC1)c1ccc(Cl)cc1` (stereo not drawn), for which the Potency entry is “inactive”.

Turning to `Cc1cccc(OP(=O)(Oc2cccc(C)c2)OC(c2ccccc2)C(F)(F)F)c1` (stereo not drawn), the Potency is 13.1 µM (active).

With `CCN(CC(=O)NCc1ccc(Cl)cc1)C(=O)c1c(C)noc1C`, the Potency result is “inactive”.

Take `CSc1ccc(S(=O)(=O)N2CCC(C(=O)NCc3ccncc3)CC2)cc1`: the Potency was 7.38 µM (active).

Regarding `CCOc1ccc(C(CC(=O)O)NC(=O)COc2ccccc2)cc1` (stereo not drawn), the Potency was 10.4 µM (active).

In the case of `CC(=O)Nc1ccc(NC(=O)CN2C(=O)COc3ccc(S(=O)(=O)N4CCCCC4)cc32)cc1`, the Potency entry was “inactive”.

Take `Cc1ccc(OCC(=O)N2CCN(S(=O)(=O)c3ccc(Cl)s3)CC2)cc1C`: the Potency is 9.28 µM (active).

In the case of `CCOc1ccc(S(=O)(=O)NCCC(=O)N2CCCCCCC2)cc1`, the Potency result was “inactive”.

Consider `CCOc1ccccc1N(CC(=O)Nc1ccccc1C(=O)OC)S(C)(=O)=O`, for which the Potency entry is “inactive”.

Regarding `CCC(NC(=O)C1CCCC1)c1ccc(C)cc1` (stereo not drawn), the Potency entry was “inactive”.

With `Cc1ccc(/C=C/C(=O)OCC(=O)Nc2cccnc2Cl)cc1`, the Potency result was “inactive”.

In the case of `O=C1Nc2cc(C(=O)N3CCN(c4ccc(F)cc4)CC3)ccc2NC1CSCc1cccc(F)c1` (stereo not drawn), the Potency entry was “inactive”.

Consider `Cc1nn(-c2ccccc2)c(C)c1C(=O)OCC(=O)NC(=O)NC1CCCCC1`, for which the Potency entry is “inactive”.

For the compound `COc1cccc(COc2ccc(N(C)S(=O)(=O)c3ccccc3)cc2)c1`, the Potency entry was “inactive”.

As for `O=C(Nc1ccc(C(=O)NCc2ccccc2Cl)cc1)C1=CSCCO1`, the Potency entry is “inactive”.

For the compound `C=CCn1c(SCc2cc(C(=O)OC)c(C)o2)nnc1-c1ccncc1`, the activity change, negative = inhibition was -0.417% [at 5.75 µM].

For the compound `CCCS(=O)(=O)N1CCN=C1SCc1cccc(F)c1`, the Potency result was “inactive”.

Regarding `COC(=O)c1cn(C)c2ccc(S(=O)(=O)N3CC(C)CC(C)C3)cc2c1=O` (stereo not drawn), the Potency was 3.7 µM (active).

For the compound `CCc1ccc(-c2nn(-c3ccccc3)cc2CSC(=N)N)cc1`, the Potency entry is “inactive”.

In the case of `CCOC(=O)COc1nc(C)cc(C(F)(F)F)c1C#N`, the Potency result is “inactive”.

Turning to `CCOC1CCCCC1NS(=O)(=O)c1ccc(Cl)cc1` (stereo not drawn), the Potency is 9.28 µM (active).

For `COc1ccc(C)cc1NC(=O)NCc1ccccn1`, the activity change, negative = inhibition is 14.6% [at 5.75 µM].

The values are drawn from PubChem BioAssay AID504834 (National Center for Advancing Translational Sciences (NCATS), 2011).
